HepG2 tox – kills HepG2 cells in TGF-b inhibitor counter-screen. HepG2 CAGA-GFP viability, ATP luminescence, 18 h. Potency, µM (doses to about 46.1 µM), without a hit: at the highest dose activity change, negative = cytotoxicity, usual class: cytotoxic. 0.76% of 410,000 active; also: potency is read from the fitted curve at half-maximal effect
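HepG2 CAGA-GFP cells (1000/well, DMEM with 1% FBS) received compound, then TGF-beta at 500 pg/mL final, and were incubated 18 hours at 37 degrees C. Viability was read by CellTiter-Glo luminescence. Media-only wells were set as complete cell-killing and DMSO as no toxicity.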
TGFb inhibitor – blocks TGF-b signaling | HepG2 CAGA-GFP TGF-b/SMAD3 reporter, GFP fluorescence, 18 h; TGF-beta stimulated, 500 pg/mL final | Potency, µM (highest dose often 46.1 µM), without a hit: at the highest dose activity, negative = inhibition, hits mostly inhibitors | 1.2% of 410,000 active; also: potency is read from the fitted curve at half-maximal effect; % is scaled to controls: 0 for no effect and ±100 for the full control effect; nearly all actives have a fitted effect of over 65% in size
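Cell-based qHTS in HEPG2 carrying a CAGA-GFP Smad reporter; compounds added before 500 pg/mL final TGF-beta, 18 h incubation at 37 degrees C, GFP fluorescence quantified per cell by imaging cytometry.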
ATXN viability – reduces viability in counter-screen for ATXN expression inhibitors. S2 cells (HEK-293 line with an ATXN2-luciferase reporter) viability, CellTiter-Fluor protease fluorescence, 24 h. Potency, µM (highest dose often 56.7 µM), actives largely listed as cytotoxic. 0.49% of 400,000 active. AID 651635; also: potency is read from the fitted curve at half-maximal effect; nearly all actives have a fitted effect of over 40% in size
ATXN2 expr inh – ATXN2 expression inhibition. HEK-293 ATXN2-luciferase reporter, luminescence, 24 h. Potency, µM (top dose mostly 57 µM), without a hit: top-dose activity change, negative = inhibition, actives largely listed as inhibitors. 0.72% of 360,000 active. AID 1745845; also: potency is read from the fitted curve at half-maximal effect; % is scaled to controls: 0 for no effect and ±100 for the full control effect; nearly all actives have a fitted effect of over 55% in size
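ATXN2-luciferase reporter cells (luciferase flanked by upstream and downstream ATXN2 gene portions) were treated 24 h at 37 °C with compounds at up to 57 uM. SteadyGlo luminescence gave expression; GF-AFC fluorescence gave viability.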
DRD3 antagonist – antagonists of human D3 dopamine receptor | D3R cells, DiscoveRx beta-arrestin luminescence, antagonist mode; active compounds read low | P35462 | 2.5% of 360,000 active | max response, negative = inhibition, %; in the data active = max response below about -50%; inconclusive = no clear call, values can overlap the other calls; also: % is scaled to controls: 0 for no effect and ±100 for the full control effect
Target sequence (P35462 whole entry, looked up): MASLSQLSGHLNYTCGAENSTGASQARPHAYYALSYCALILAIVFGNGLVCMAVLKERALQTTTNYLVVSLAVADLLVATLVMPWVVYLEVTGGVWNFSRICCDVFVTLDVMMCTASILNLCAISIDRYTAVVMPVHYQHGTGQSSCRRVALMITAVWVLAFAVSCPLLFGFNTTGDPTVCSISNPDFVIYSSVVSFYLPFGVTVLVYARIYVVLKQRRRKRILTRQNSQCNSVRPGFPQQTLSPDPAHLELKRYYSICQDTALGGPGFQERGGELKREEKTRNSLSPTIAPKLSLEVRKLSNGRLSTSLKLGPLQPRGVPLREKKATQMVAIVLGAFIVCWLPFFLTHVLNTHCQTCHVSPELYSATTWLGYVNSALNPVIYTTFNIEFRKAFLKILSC
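Cells plated overnight at 1500 cells/well, then exposed to library compounds with dopamine controls for 90 minutes at 37 degrees C. DiscoveRx reagent added for 30–60 minutes at room temperature; luminescence read, quantitative HTS format.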
D3 ag – activates the human D3 dopamine receptor | D3R DiscoveRx beta-arrestin cells, luminescence, 90 min | AID 652048 | 0.58% of 410,000 active | P35462 | max activation, %; in the data active = max activation above about 30%; also: 0% is about no effect
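Agonist mode: compounds and dopamine controls were applied to plated cells for 90 min at 37 degrees C after an overnight attachment at 1500 cells/well. Luminescent read-out followed 30 - 60 minutes at room temperature with DiscoveRx detection reagent.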
An asterisk follows results filed as active; i = inactive; ? = inconclusive; / = not tested or not shown; ! = a repeat was not active; [ ] = dose if it differs, or a comment. Rows were chosen to be rich in hits. Some 4.7% of all compounds tested hit in one or more screens of this group. Unless noted, calls follow the shape of the dose curve; as a rule, active = well fitted curve in the direction sought with a large enough effect; inconclusive = small, poorly fitted or top-dose-only effect, or another doubt; inactive = no such curve, though single readings can be large; an effect the other way counts as inactive or inconclusive.

SMILES	HepG2 tox	TGFb inhibitor	ATXN viability	ATXN2 expr inh	DRD3 antagonist	D3 ag
CCOC(=O)c1c(C)[nH]c(C(=O)COC(=O)c2[nH]c(C)c(C(C)=O)c2C)c1C	-2.8%	-10.6%	i	-38.3%	15.9	37.2*
CNc1c(Br)cc(C(O)C2=CCc3ccccc32)cc1Br (stereo unspecified)	-36.7%	-24.7%	/	/	/	/
CC(NCc1ccccc1)C1COc2ccccc2O1 (stereo unspecified)	9.6%	7.9%	i	-14.6%	-1.0	4.9
Cc1ccc(S(=O)(=O)Nc2ccc(-c3ccc(N4CCCCCC4)nn3)cc2)cc1C	-27.5%	29.6%	i	16.5%	/	-2.1
CCOc1ccc(C2CC(=O)Nc3c2c(=O)nc(SCc2ccccc2C)n3C)cc1OC (stereo unspecified)	1.7%	-2.3%	i	6.9%	/	-0.2
COc1ccc2ccc3c(c2c1)N=C[C@]1(O3)N(C)c2ccccc2C1(C)C	6.31µM*	?	i	-16.4%	-70.3*	-2.1
CCN1CCN(c2cc(C)c3cc(NC(=O)c4cccnc4Cl)ccc3n2)CC1	2.8%	26.0%	i	6.1%	-12.8	-3.2
Cc1ccc(C)c(N2CCN(C(=O)COc3cc(=O)n(C)c4ccccc34)CC2)c1	-15.5%	-4.2%	i	11.2%	46.3	5.1
CC1(C)CC2CC(C)(CN2S(=O)(=O)c2ccc(C(=O)Nc3ccc(S(=O)(=O)N4CCOCC4)cc3)cc2)C1 (stereo unspecified)	-0.6%	-9.8%	i	?	-5.6	1.2
CN1C(=O)Cc2cc(S(=O)(=O)CCC(=O)N3CCN(c4cccc(Cl)c4)CC3)ccc21	-1.8%	?	i	-20.8%	/	-9.2
CC1Cc2ccccc2N1CC(=O)Nc1ccc2c(c1)OCCCO2 (stereo unspecified)	-38.8%	-12.8%	i	9.9%	-1.5	67.4*
CC1CC2=C(C(=O)O1)C(c1ccc(Cl)cc1)Nc1ccccc1N2 (stereo unspecified)	0.5%	2.6%	i	-18.3%	-52.1*	-4.5
COc1ccc(-n2nc(C#N)c(Cl)cc2=O)cc1	17.8µM*	15.8µM*	/	?	-104.4*	-13.1
CC1(C)CC(C(CCN(Cc2ccccc2)C(=O)c2ccco2)c2ccc(F)cc2)CCO1 (stereo unspecified)	-71.7%	?	?	?	34.6	47.8*
O=C1OC(Nc2nc(-c3ccc(F)cc3)cs2)c2ccccc21 (stereo unspecified)	-39.6%	11.2µM*	?	-37.6%	-22.3	-15.2
Clc1ccccc1OCCN1CCC(Cc2ccccc2)CC1	-123.2%	?	?	/	-89.9*	-7.0
O=C(N/N=C/c1cc(Br)cc(Cl)c1O)c1ccc2c(c1)OCO2	-64.0%	?	i	12.6µM*	-18.0	16.7
Cc1ccc(-n2c(SCc3ccccc3F)nc3[nH]ncc3c2=O)cc1Cl	-97.5%	?	35.5µM*	?	/	4.3
CCN(C[C@H]1N[C@@](CC)(C(=O)OC)[C@H]2C(=O)N(Cc3ccccc3)C(=O)[C@@H]12)C(=O)c1ccc(F)cc1	-3.4%	-23.3%	i	3.9%	23.9	28.3
Nc1nc(=S)c2[nH]cnc2[nH]1	1.41µM*	?	?	3.98µM*!	26.8	3.5
O=c1[nH]c(=O)n([C@H]2C[C@@H](O)[C@@H](CO)O2)cc1F	-36.6%	?	/	1.09µM*	/	/
Cc1ccc(NC(=S)N(CCCN2CCCC2)Cc2cccn2Cc2ccc(Cl)cc2)cc1Cl	0.8%	-4.0%	?	?	-22.2	-23.8
CC(C)(C)c1ccc(/C=N/N2CCN(c3ccccn3)CC2)cc1	5.9%	2.2%	i	-13.1%	-5.7	30.3*
COc1ccc(-c2oc(=O)c3cc(OC)c(OC)cc3c2-c2ccc3c(c2)OCO3)cc1	-32.0%	2.7%	i	2.5%	12.9	11.4
Cc1nc(NCc2ccc3nsnc3c2)sc1-c1ccn(C)n1	/	/	i	/	/	/
SMILES	HepG2 tox	TGFb inhibitor	ATXN viability	ATXN2 expr inh	DRD3 antagonist	D3 ag
COc1cc(OC)nc(C(NC(=O)C2CCN(Cc3c[nH]c4ccccc34)CC2)c2ccc(Cl)cc2)n1 (stereo unspecified)	10µM*	?	/	?	-27.4	-18.1
CCN(CC)C(=O)[C@H]1C[C@H](CC(=O)NCC23CC4CC(CC(C4)C2)C3)C(=O)N2CCc3c([nH]c4ccc(Cl)cc34)[C@]12C	-92.3%	12.6µM*	?	?	0.0	-21.4
Cc1ccc(OCC(=O)Nc2ccccc2C(=O)OCc2cc(=O)n3nc(C4CC4)sc3n2)cc1	0.7%	-1.8%	i	-4.1%	/	37.1*
CCOC(=O)c1cnc2ccc(OC(F)(F)F)cc2c1Nc1ccccc1C(=O)O	-3.9%	0.0%	i	1.0%	/	30.7*
CCn1c(CN2CCC(C)CC2)nc2cc(NC(=O)COc3ccc(Cl)c(C)c3)ccc21	-37.4%	3.98µM*	?	?	/	-2.1
CCn1c2ccccc2c2cc(/C=C3/C=Cc4ccccc43)ccc21	-17.5%	6.8%	/	/	/	/
CN1CCN(C(c2ccc(C(F)(F)F)cc2)c2ccc3cccnc3c2O)CC1 (stereo unspecified)	-26.0%	?	?	7.94µM*	?	-29.1
Cc1cc(C)c2c(=O)n3c(nc2c1)C(Cc1ccccc1)NC(=O)c1cccnc1-3 (stereo unspecified)	-29.4%	?	10µM*	-34.7%	-20.2	2.8
CCCCN1C2CCCC1CC(NC(=O)c1ccccc1Cl)C2 (stereo unspecified)	-0.2%	-5.5%	i	0.7%	11.4	-9.8
c1ccc2ncccc2c1	-3.8%	28.7%	i	3.6%	-24.0	-9.8
COc1cccc(-c2nc(SCC(=O)Nc3ccc4c(c3)OCO4)c(-c3ccccc3)[nH]2)c1	-47.6%	?	?	?	/	-1.6
COc1ccc(C(=O)Nc2ccc3ncccc3c2)cc1	-12.6%	-9.4%	i	20µM*	-10.5	-7.4
Cc1ccc(-c2nc(-c3ccccn3)no2)cc1[N+](=O)[O-]	-53.8%	-37.4%	i	?	19.4	-9.3
CCCSc1oc(-c2cccs2)nc1S(=O)(=O)c1ccc(C)cc1	0.2%	-24.3%	i	-8.2%	/	6.8
Cc1ccc(CNC(=O)COCc2cc(-c3ccc4c(c3)OCO4)on2)cc1	-17.8%	0.5%	/	/	/	8.6
CCOc1ccc(CNC(=O)C2CCN(C(=O)N3CC(CC)Oc4ccc(C)cc43)CC2)cc1OC (stereo unspecified)	-3.3%	?	/	/	/	9.8
O=C(NCCCN1CCN(c2ccc(F)cc2)CC1)c1ccc2nc(Cc3ccccc3)oc2c1	-42.7%	11.2µM*	/	?	/	-22.3
Cc1cc(C(=O)Nc2ccccc2-c2nc(CNC(=O)c3sc(C)nc3C)c(C)o2)c(C)o1	/	/	i	/	/	/
O=[N+]([O-])c1ccccc1OCCN1CCCC1	4.9%	5.0%	i	6.5%	-61.2*	-12.6
COc1cccc(CC2(CO)CCCN(Cc3cc4ccccc4[nH]3)C2)c1 (stereo unspecified)	-9.6%	11.2µM*	i	-18.6%	-18.0	-6.9
COC(=O)C1=[N+]([O-])OC(C(=O)OC)C1c1c[nH]c2ccccc12 (stereo unspecified)	-4.0%	-1.0%	i	1.8%	-55.8*	6.5
O=C(O)CC/C=C\CC[C@@H]1[C@@H](N2CCCCC2)[C@@H](O)C[C@@H]1OCc1ccc(-c2ccccc2)cc1	/	/	/	/	/	-7.5

High-throughput results as filed in PubChem.
